E-sel TNF inh = blocks E-selectin expression induced by TNF alpha | inhibition, % at 2 µM | 120,000 compounds, 0.71% hits | HUVEC TNFa-induced E-selectin immunofluorescence, high content;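 active = inhibition above the batch mean plus 3 SD, and confirmed as a hit on visual image review, cut at about 43% in these data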;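 also: 0% = TNF-stimulated DMSO wells and 100% = unstimulated control wells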
cytoskel mod = alters cytoskeleton assembly in HUVEC cells; inhibition, % at 2 µM; AID 836; 91,000 compounds, 0.18% hits; HUVEC TNFa F-actin phalloidin imaging, high content;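 active = inhibition above the batch mean plus 3 SD and confirmed as a hit by visual image inspection, cut at about 30% in these data, passing the limit was not always enough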
CYP2C19 inh = human CYP2C19 inhibition; CYP2C19 Supersomes, luciferin-H EGE luminescence, 30 min; inhibition, % at 5 µM; 96,000 compounds, 21% hits; AID 778;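 active = CYP2C19 inhibition above a set limit at 5 µM in the primary screen, cut at about 50% in these data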;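 also: plate controls were negative control wells for no effect and 2.5 mM tranylcypromine positive control for full effect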
CYP2C9 act = CYP2C9 (human) activation. activation factor at 5 µM. recombinant CYP2C9, luciferin-H conversion, luminescence; stronger effect = higher value; factor 1 = untreated enzyme, 0 = blocked. 96,000 compounds, 1.4% hits. P11712;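 active = activation factor of 2 or more for CYP2C9 at a 5 µM dose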;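 also: 0 = sulfaphenazole-blocked wells and 1 = vehicle-only wells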
Target sequence (P11712 whole entry, looked up): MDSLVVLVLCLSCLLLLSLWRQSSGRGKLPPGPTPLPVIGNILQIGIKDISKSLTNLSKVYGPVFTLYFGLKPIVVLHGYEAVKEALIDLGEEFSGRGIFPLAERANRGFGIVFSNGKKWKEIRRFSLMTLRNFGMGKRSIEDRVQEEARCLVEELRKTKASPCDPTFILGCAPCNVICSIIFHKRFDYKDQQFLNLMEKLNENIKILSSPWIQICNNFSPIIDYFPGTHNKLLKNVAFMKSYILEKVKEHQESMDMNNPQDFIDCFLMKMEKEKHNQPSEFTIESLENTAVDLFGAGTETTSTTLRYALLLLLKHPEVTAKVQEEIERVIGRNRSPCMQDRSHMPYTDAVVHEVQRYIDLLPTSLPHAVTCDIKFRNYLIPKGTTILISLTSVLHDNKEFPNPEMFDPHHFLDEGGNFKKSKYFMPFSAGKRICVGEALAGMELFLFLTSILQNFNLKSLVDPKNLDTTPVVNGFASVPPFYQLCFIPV
CYP2C9 inhib = inhibitors of human CYP2C9 | P11712 | inhibition, % at 5 µM | AID 777 | 96,000 compounds, 20% hits | CYP2C9 Supersomes, luciferin-H conversion, luminescence;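 active = blocking of liver enzyme CYP2C9 beyond about 50% at 5 µM, limit read from the data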
CYP2C19 activ = increases human CYP2C19 enzyme activity. P33261. recombinant CYP2C19, luciferin-H EGE luminescence; stronger effect = higher value; 0 = fully inhibited enzyme, 1 = untreated enzyme. activation factor at 5 µM. 96,000 tested, under 10 active. AID 1025;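 active = activation factor of at least 2 at 5 µM in the primary screen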;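 also: 0 = wells with 2.5 mM tranylcypromine and 1 = vehicle-only wells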
* marks the source's active call; other numbers are inactive results; . = not tested or not shown. Shown are actives, neighbours in structure and some others; about 22% of the full set was active somewhere.

SMILES	E-sel TNF inh	cytoskel mod	CYP2C19 inh	CYP2C9 act	CYP2C9 inhib	CYP2C19 activ
CC1=CCC(C(=O)O)C(C(=O)O)C1 (stereo not drawn)	-0.1	-10.7	-13.0	0.8	19.1	1.1
COc1cc(C(=O)N2c3ccccc3CC2C)cc(OC)c1OC (stereo not drawn)	-3.5	-15.5	24.6	0.8	22.8	0.8
Nn1c(SCC(=O)Nc2cccc(F)c2)nnc1C1CCCCC1	-19.3	-34.5	54.3*	0.5	52.8*	0.5
O=C(Nc1ccccc1)c1ccc(NC2CCCCC2)c(S(=O)(=O)N2CCOCC2)c1	-23.4	-2.1	82.7*	0.2	82.3*	0.2
Cc1cccc(C)c1NC(=S)Nc1ccccc1C(=O)NCc1ccco1	-4.9	.	.	.	.	.
O=C(CSc1nc(Cc2ccccc2)nc2ccccc12)Nc1nc2c(s1)CCCC2	.	.	84.8*	0.1	93.1*	0.2
COc1ccc(-n2cnc3cc(NS(=O)(=O)c4ccc(C)cc4)ccc32)cc1	-2.6	.	91.2*	0	98.3*	0.1
Cc1sc2ncnc(N3CCOCC3)c2c1C	-59.8	7.8	23.7	1	-3.7	0.8
COc1ccc2oc3cc(C)[n+]([O-])c(-c4ccc(Br)cc4)c3c2c1	19.2	.	.	.	.	.
COc1ccc(NC2c3ccccc3C(=O)N2c2ccccn2)cc1Cl (stereo not drawn)	.	-24.0	76.0*	0.4	61.1*	0.2
Cc1ccc(S(=O)(=O)CCC(=O)Nc2ccc3c(c2)OCO3)cc1	-78.0	0.0	0.6	0.1	93.6*	1
COc1ccc(OCCSc2nnc(-c3ccccc3)n2N)cc1	.	-27.3	22.1	1	3.3	0.8
CCOC(=O)c1c(NC(=O)CSc2nc3c(c(=O)n(C)c(=O)n3C)n2CC)sc(C)c1C	.	.	51.5*	0.1	90.3*	0.5
O=C(CSc1nnc(-c2ccc(Cl)cc2Cl)n1C1CCCCC1)NC1CCS(=O)(=O)C1 (stereo not drawn)	-7.5	-7.1	-9.3	1.1	-6.3	1.1
CCC(CC)NC(=O)c1cc(OC)c(OC)cc1[N+](=O)[O-]	37.7	16.2	-7.8	0.9	7.3	1.1
CCn1c(/C=C/N(C)c2ccccc2)[n+](CC)c2ccc(Cl)cc21	30.3	56.1	1.5	0.8	16.5	1
COCCNC(=O)C(OC(=O)CC1Sc2ccccc2NC1=O)c1ccncc1 (stereo not drawn)	5.7	-3.0	82.9*	0.1	87.3*	0.2
O=c1c2c3c(sc2nc2n1CCCC2)CCCC3	-60.2	-4.3	.	.	.	.
O=S(=O)(NCc1cc(-c2ccccc2Cl)no1)c1ccccc1	-6.0	46.5	91.6*	2.4*	-139.8	0.1
Cc1cccc(NC(=O)CSc2nc3ccccc3o2)c1	-13.9	-3.9	68.7*	1.1	-14.6	0.3
CCOC(=O)C1=C(N)N2C(=O)C(C)SC2=C(C(=O)OC)C1c1cccc(OC)c1 (stereo not drawn)	16.9	6.9	20.8	0.8	23.5	0.8
CCCCOc1ccc(-c2c(C#N)c(N)nc(SCC(N)=O)c2C#N)cc1	8.8	-73.4	26.8	0.6	39.3	0.7
CC(=O)c1sc(NC(=O)C=C(C)C)nc1C	-17.1	3.3	21.6	0.6	35.8	0.8
COC(=O)c1c(NC(=S)Nc2ccc(CC(=O)O)cc2)sc(C)c1C	-18.3	.	.	.	.	.
COC(CNC(=O)c1cccc2c1C(=O)N(Cc1cccnc1)C2)OC	.	8.3	50.1*	1	0.8	0.5
SMILES	E-sel TNF inh	cytoskel mod	CYP2C19 inh	CYP2C9 act	CYP2C9 inhib	CYP2C19 activ
C=CCOc1ccccc1CNc1ccccc1C	7.1	.	.	.	.	.
O=C(OCc1nnc(-c2ccccc2)o1)c1ccc(CO)cc1	-2.2	.	.	.	.	.
COc1ccc(OC)c(-c2cc(C(=O)Nc3cccc(Cl)c3)no2)c1	.	10.6	-4.3	2.2*	-116.9	1
CCOC(=O)C1=C(O)/C(=C/c2cc(OC)c(OC)c(OC)c2)N=C1C	-14.6	1.9	-1.5	1	3.1	1
Cc1cc(C(=O)N/N=C2\CC(=O)CC(C)(C)C2)c2ccccc2n1	12.9	.	.	.	.	.
CCOc1cc2[nH]c(=O)n(CCCC(=O)N(C)Cc3ccccc3)c(=O)c2cc1OCC	-30.0	.	.	.	.	.
Cc1cccc(C(=O)NC2CC3CCCC(C2)N3S(=O)(=O)c2ccccc2)c1 (stereo not drawn)	30.8	-0.5	97.1*	0.1	91.1*	0
COc1cc(C)nc(N2CCC(C(N)=O)CC2)n1	16.1	-6.6	4.8	0.9	5.4	1
COc1ccccc1CNC(=O)c1csc(Cc2ccc(Cl)cc2)n1	-21.6	10.5	59.7*	0.4	56.2*	0.4
COc1ccc(NC(=O)c2cccc(NC(=O)C(C)C)c2)c([N+](=O)[O-])c1	-27.6	.	.	.	.	.
CCOc1ccc2nc(NC3=NC(C)(C)C=C(C)N3)nc(C)c2c1	.	-9.6	49.1	0.3	72.5*	0.5
CCOc1ccccc1N1CCN(C(=O)Nc2ccc(F)c(Cl)c2)CC1	-19.5	-18.9	24.1	1.1	-13.1	0.8
CCCCN(Cc1ccccc1)C(=O)C1CCCN(S(=O)(=O)c2cnc[nH]2)C1 (stereo not drawn)	1.1	0.4	62.9*	0.6	35.8	0.4
CCOC(=O)c1cc(-c2ccc(OC)cc2F)nc2c1c(C)nn2CCC#N	.	11.0	.	.	.	.
Cc1nc(SCC(=O)Nc2ccc3c(c2)OCCO3)c2oc3ccccc3c2n1	8.5	19.1	96.4*	0.3	73.0*	0
COC(=O)CSc1cc(C(=O)c2nccn2C)c2ccccc2n1	-26.4	18.1	81.7*	0.5	52.2*	0.2
Cc1c(C)n(C(=O)CN2CCC(C(N)=O)CC2)c2ccccc12	18.8	-16.4	-16.2	1.4	-37.8	1.2
CCCC1C2CN(C(C)=O)CC=C2C(C#N)=C(N)C1(C#N)C#N (stereo not drawn)	-40.6	.	-15.3	1	-2.1	1.2
CC(=O)Nc1cccc(-c2nnc(SCC(=O)n3c4c(c5ccccc53)CCCC4)n2C)c1	-28.4	23.7	92.9*	1.1	-11.6	0.1
Cc1ccc(O)c(C2=NOC(O)(C(F)(F)C(F)F)C2)c1 (stereo not drawn)	.	16.1	84.1*	0.5	52.9*	0.2
CS(=O)(=O)N(CC(=O)NCc1ccccn1)Cc1ccc(Cl)cc1	-8.9	-8.5	.	.	.	.
COc1ccc2c(c1)N(C(=O)CN1C(=O)C3CCCCC3C1=O)C(C)(C)C=C2C (stereo not drawn)	-24.7	11.8	.	.	.	.
CCCn1nc2cc(C(=O)NCc3ccc(C)cc3)ccc2c1OC	-27.7	23.6	2.6	0.9	7.0	1
CCCCCc1nc2sc3c(c2c(=O)n1N)CCC3	-10.6	26.2	.	.	.	.
Cc1ccc(C2/C(=C(/O)c3ccc(Br)cc3)C(=O)C(=O)N2Cc2ccco2)o1 (stereo not drawn)	9.5	-1.2	-13.1	0.3	71.8*	1.1
Cc1c(NC(=O)/C(=C/c2cccs2)NC(=O)c2ccccc2)c(=O)n(-c2ccccc2)n1C	18.5	.	.	.	.	.
COc1ccc(OC)c(-c2cc(C(=O)NCc3ccco3)no2)c1	.	-0.5	8.8	2.9*	-191.0	0.9
